# From PubChem BioAssay
# The source made the active and inactive calls.
# Key:
# [1] = tested on: PRMT1 (protein arginine N-methyltransferase 1); test: small molecules binding arginine methyltransferase PRMT1 – biochemical, small-molecule microarray, 635 nm fluorescence, primary screen (AID 1088); conditions: higher = more signal;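 further: binding of Prmt1 protein to compounds spotted on small-molecule microarray slides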
# [2] = growth effects on S. cerevisiae YJM789 – YJM789 clinical isolate, OD600, 24 h, basal, primary screen (AID 1089); conditions: higher = more signal, called active from +8 up or from −8 down unless noted;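 further: growth of clinical yeast isolate S. cerevisiae YJM 789 seeded 1000 cells per well; test concentration not given here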
# [3] = S. pombe growth modifiers, basal conditions – strain 972, OD600, 24 h, no modulator, primary screen (AID 1090);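 further: basal condition with compound alone and no growth modifier present; test concentration not given here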; conditions: S. pombe 972 growth; higher = more signal, called active from +8 up or from −8 down unless noted
# [4] = budding yeast growth modifiers under rapamycin – strain BY4716, OD600, 96 h, primary screen (AID 1091); further: test concentration not given here; conditions: S. cerevisiae BY4716 + rapamycin; higher = more signal, called active from +8 up or from −8 down unless noted
# [5] = molecular target: Torsin-1A-interacting protein 2 (Homo sapiens) (UniProt Q8NFQ8); test: small molecules binding lysate-expressed LULL1 – cell lysate, human LULL1 lysate, 635/667 nm fluorescence, primary screen (AID 1092); conditions: small-molecule microarray, hLULL1 lysate binding, 635 nm fluorescence; higher = more signal;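 further: probe is lysate of COS7 cells overexpressing human LULL1; score merges per-feature 667 nm fluorescence with signal-to-noise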
# [6] = optical density change of DRC41 E. coli – strain DRC41, OD650, 24 h, E. coli filamentation project, primary screen (AID 1093);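 further: MC1000 strain lacking acrAB efflux and sulA so SOS filamentation is blocked; test concentration not given here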; conditions: E. coli DRC41 growth; higher = more signal, called active from +8 up or from −8 down unless noted
# [7] = probe aLefty2 binding to arrayed compounds – biochemical, biotinylated probe, 635/667 nm fluorescence, primary screen (AID 1094); conditions: higher = more signal; small-molecule microarray, probe aLefty2, fluorescence unless noted;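 further: score merges spot fluorescence near 667 nm with spot signal-to-noise ratio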
# [8] = tested on: Noggin (protein binding on small-molecule microarray); test: small molecules binding Noggin protein – biochemical, 635/667 nm fluorescence, primary screen (AID 1095); conditions: 635 nm fluorescence, higher = more signal;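 further: score merges 667 nm feature fluorescence with signal to noise over triplicate slides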
# [9] = molecular target: Neurogenic locus notch homolog protein 3 (Homo sapiens) (UniProt Q9UM47); test: small molecules binding NOTCH3 protein – biochemical, 635/667 nm fluorescence, primary screen (AID 1096); conditions: small-molecule microarray, 635 nm fluorescence, higher = more signal
# [10] = probe aEGFR binding to arrayed compounds – biochemical, biotinylated probe, 635/667 nm fluorescence, primary screen (AID 1097); conditions: higher = more signal; small-molecule microarray, probe aEGFR, fluorescence unless noted;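 further: probe is a biotinylated anti-EGFR antibody binding compounds printed on slides; score combines fluorescence near 667 nm and signal to noise of each spot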
# [11] = tested on: Plasmodium falciparum Sir2 (PF13_0152, Sir2A); test: Plasmodium falciparum Sir2A binding compounds – biochemical, small-molecule microarray, 635 nm fluorescence, primary screen (AID 1098); conditions: fluorescence 635 nm, higher = more signal;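 further: score merges spot fluorescence intensity with its signal-to-noise ratio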
# [12] = probe aDKK1 binding to arrayed compounds – biochemical, biotinylated probe, 635/667 nm fluorescence, primary screen (AID 1099); conditions: higher = more signal; small-molecule microarray, probe aDKK1, fluorescence unless noted;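 further: score merges 667nm spot fluorescence with signal to noise across triplicate slides; reference of the scale not given here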
# [13] = probe aCHRDL2 binding to arrayed compounds – biochemical, biotinylated probe, 635/667 nm fluorescence, primary screen (AID 1100); conditions: higher = more signal; small-molecule microarray, probe aCHRDL2, fluorescence unless noted
# [14] = change in splice reporter luminescence, either direction, cell-based, HEK293, spliceosome inhibition project, primary screen (AID 1101); conditions: HEK293 splicing luciferase reporter, 24 h; higher = more signal, called active from +8 up or from −8 down unless noted;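 further: HEK293 cells carrying a splicing-competent luciferase reporter gene; test concentration not given here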
# [15] = molecular target: Fibroblast growth factor 10 (Homo sapiens) (UniProt O15520); test: compounds binding fibroblast growth factor 10 – biochemical, small-molecule microarray, 635 nm fluorescence, primary screen (AID 1102); conditions: FGF10 binding, fluorescence 635 nm, higher = more signal
# [16] = tested on: glycogen synthase kinase-3 (GSK3A per assay name; protocol says GSK3B); test: compounds binding glycogen synthase kinase-3 – biochemical, small-molecule microarray, 635 nm fluorescence, GSK3A, primary screen (AID 1103); conditions: fluorescence 635 nm, higher = more signal; further: the record names both GSK3A and GSK3B
# [17] = molecular target: Epidermal growth factor receptor (Homo sapiens) (UniProt P00533); test: compounds binding epidermal growth factor receptor – biochemical, small-molecule microarray, 635 nm fluorescence, primary screen (AID 1104); conditions: EGFR binding, higher = more signal;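 further: score merges 667 nm emission intensity with spot signal to noise over triplicate slides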
# [18] = molecular target: Follistatin-related protein 3 (Homo sapiens) (UniProt O95633); test: compounds binding follistatin-related protein 3 – biochemical, small-molecule microarray, 635 nm fluorescence, primary screen (AID 1105); conditions: FSTL3 binding, higher = more signal;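 further: score merges emission near 667 nm and signal to noise per printed spot across three slides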
# [19] = molecular target: Dickkopf-related protein 1 (Homo sapiens) (UniProt O94907); test: small molecules binding DKK1 protein – biochemical, small-molecule microarray, 635 nm fluorescence scan, primary screen (AID 1106); conditions: higher = more signal;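 further: score merges emission near 667 nm with signal to noise over three replicate slides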
# [20] = tested on: Inhibin beta A chain (activin A); test: small molecules binding activin A – biochemical, small-molecule microarray, 635 nm fluorescence scan, primary screen (AID 1107); conditions: INHBA, higher = more signal;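 further: mouse activin A protein probed at 4.33 µg/mL on printed slides; score merges bound-protein fluorescence near 667 nm with spot signal-to-noise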
# Chain of Neurogenic locus notch homolog protein 3 (Homo sapiens) (Q9UM47 whole entry, looked up): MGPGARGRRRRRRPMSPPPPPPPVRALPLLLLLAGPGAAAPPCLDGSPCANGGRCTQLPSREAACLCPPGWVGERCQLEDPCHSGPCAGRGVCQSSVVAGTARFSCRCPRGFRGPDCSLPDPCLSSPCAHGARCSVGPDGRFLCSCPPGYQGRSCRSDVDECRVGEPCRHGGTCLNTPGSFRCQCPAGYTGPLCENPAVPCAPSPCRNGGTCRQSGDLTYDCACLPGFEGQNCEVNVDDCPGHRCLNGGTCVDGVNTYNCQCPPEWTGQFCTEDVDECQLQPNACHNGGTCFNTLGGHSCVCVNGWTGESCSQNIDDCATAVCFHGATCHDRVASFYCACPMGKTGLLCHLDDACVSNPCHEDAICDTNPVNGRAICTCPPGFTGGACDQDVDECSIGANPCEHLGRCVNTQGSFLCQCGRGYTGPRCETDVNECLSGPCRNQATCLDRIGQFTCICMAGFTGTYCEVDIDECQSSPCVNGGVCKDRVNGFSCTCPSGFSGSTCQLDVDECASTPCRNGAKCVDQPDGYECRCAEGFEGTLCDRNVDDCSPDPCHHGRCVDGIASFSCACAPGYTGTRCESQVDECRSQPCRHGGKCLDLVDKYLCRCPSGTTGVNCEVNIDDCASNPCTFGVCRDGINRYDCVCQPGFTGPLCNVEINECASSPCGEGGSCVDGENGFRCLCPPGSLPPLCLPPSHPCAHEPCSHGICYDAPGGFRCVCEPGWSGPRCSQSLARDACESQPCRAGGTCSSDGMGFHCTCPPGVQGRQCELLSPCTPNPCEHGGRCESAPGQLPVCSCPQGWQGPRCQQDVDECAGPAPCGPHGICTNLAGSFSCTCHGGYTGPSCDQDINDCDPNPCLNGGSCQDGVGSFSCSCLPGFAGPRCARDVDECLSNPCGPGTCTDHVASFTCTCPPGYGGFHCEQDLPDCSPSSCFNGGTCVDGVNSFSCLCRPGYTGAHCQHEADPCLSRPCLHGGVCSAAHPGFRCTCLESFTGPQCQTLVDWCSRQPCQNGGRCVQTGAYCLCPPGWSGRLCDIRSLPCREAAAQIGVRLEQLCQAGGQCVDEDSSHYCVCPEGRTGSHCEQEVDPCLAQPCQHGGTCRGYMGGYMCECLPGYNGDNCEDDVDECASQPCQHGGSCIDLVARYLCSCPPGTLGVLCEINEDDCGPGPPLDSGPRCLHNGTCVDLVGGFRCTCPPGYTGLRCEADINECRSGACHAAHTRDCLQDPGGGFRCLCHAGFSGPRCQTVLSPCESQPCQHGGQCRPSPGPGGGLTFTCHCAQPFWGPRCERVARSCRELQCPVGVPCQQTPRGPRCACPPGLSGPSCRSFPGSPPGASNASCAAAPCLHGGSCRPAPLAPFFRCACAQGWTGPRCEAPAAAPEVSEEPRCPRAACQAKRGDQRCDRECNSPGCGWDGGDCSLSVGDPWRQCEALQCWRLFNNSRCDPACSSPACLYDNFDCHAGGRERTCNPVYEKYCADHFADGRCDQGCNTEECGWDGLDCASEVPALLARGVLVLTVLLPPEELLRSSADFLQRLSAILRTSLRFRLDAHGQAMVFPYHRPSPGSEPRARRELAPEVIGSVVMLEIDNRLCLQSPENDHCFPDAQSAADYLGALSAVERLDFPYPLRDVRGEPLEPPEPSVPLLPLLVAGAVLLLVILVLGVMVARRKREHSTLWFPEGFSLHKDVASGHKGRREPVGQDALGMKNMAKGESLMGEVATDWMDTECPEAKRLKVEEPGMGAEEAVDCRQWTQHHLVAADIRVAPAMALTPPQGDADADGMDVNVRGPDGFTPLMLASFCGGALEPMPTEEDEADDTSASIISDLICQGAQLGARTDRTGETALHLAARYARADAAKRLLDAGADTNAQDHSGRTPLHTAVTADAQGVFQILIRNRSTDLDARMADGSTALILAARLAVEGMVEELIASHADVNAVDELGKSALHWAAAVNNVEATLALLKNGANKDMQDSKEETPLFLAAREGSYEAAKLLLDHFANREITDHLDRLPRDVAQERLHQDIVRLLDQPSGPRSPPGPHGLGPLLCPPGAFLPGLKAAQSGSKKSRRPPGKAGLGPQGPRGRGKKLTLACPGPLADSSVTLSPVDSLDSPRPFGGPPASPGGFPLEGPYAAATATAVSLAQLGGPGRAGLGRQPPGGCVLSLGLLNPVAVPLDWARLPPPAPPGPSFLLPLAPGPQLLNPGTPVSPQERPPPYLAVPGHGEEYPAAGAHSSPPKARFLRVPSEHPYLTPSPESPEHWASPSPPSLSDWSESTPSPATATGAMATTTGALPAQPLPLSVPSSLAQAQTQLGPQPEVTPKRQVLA
# Chain of Fibroblast growth factor 10 (Homo sapiens) (O15520 whole entry, looked up): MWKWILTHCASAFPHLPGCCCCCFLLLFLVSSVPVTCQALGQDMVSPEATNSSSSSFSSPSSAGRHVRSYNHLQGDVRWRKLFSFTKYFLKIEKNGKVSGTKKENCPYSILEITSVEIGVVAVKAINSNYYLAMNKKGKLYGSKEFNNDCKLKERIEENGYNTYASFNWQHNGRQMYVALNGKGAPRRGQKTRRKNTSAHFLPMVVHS
# Chain of Follistatin-related protein 3 (Homo sapiens) (O95633 whole entry, looked up): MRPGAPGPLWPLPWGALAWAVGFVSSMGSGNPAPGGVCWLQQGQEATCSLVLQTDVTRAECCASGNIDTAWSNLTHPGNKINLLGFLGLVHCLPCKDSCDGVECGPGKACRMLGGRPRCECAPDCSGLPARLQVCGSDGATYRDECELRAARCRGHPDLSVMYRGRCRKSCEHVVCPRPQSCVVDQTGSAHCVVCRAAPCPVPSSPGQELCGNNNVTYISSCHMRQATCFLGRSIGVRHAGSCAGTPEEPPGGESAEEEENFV
# Chain of Epidermal growth factor receptor (Homo sapiens) (P00533 whole entry, looked up): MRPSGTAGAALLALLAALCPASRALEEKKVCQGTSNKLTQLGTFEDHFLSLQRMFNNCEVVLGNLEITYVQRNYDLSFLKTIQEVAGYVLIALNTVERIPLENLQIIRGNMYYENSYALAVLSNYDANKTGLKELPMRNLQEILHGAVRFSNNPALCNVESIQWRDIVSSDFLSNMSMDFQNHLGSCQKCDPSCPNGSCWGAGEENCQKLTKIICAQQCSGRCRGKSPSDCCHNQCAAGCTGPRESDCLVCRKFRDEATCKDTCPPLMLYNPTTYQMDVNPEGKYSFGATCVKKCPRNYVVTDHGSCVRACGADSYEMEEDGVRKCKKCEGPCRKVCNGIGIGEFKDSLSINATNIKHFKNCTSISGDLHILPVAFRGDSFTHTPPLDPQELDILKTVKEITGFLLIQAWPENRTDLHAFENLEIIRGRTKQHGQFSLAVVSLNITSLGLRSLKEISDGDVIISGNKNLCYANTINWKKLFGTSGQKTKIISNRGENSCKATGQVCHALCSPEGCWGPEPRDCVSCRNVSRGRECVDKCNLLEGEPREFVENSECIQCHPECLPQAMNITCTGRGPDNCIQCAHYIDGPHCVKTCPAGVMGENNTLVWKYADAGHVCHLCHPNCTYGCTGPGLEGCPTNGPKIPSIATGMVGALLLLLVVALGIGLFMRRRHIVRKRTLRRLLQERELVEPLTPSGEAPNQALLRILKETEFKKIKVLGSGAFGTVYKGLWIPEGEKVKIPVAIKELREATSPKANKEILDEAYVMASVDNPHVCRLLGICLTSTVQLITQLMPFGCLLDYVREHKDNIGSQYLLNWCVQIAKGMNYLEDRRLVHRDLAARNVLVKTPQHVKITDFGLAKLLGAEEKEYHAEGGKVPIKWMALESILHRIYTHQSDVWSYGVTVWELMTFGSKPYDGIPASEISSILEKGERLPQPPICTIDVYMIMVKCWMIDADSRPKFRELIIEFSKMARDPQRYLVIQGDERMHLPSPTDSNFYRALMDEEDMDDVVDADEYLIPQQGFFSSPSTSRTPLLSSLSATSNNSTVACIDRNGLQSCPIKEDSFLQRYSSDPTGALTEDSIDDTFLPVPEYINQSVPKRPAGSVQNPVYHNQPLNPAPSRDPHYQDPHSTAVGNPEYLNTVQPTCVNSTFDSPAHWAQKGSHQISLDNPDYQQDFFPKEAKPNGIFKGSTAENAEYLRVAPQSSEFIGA
# Chain of Torsin-1A-interacting protein 2 (Homo sapiens) (Q8NFQ8 whole entry, looked up): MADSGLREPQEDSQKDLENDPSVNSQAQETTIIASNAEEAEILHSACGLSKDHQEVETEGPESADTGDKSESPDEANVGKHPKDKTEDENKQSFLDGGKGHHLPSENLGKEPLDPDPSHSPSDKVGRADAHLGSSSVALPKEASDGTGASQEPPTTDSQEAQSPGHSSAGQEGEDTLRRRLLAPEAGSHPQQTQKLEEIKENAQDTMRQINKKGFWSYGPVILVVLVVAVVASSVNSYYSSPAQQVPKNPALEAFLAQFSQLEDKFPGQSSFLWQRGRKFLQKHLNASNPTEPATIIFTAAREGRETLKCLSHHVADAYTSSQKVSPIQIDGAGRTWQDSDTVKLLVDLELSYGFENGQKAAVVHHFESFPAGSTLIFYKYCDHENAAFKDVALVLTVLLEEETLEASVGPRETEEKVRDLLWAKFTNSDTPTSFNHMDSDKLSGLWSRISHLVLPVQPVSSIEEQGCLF
# Chain of Dickkopf-related protein 1 (Homo sapiens) (O94907 whole entry, looked up): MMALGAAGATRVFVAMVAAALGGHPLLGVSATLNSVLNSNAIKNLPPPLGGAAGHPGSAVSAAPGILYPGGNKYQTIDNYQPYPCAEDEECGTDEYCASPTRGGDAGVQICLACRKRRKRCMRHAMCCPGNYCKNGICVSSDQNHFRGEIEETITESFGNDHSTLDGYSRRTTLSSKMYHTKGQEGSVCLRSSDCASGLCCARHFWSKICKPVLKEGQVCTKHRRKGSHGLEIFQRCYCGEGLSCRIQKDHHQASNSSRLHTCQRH
SMILES,composite z-score [1],z-score [2],z-score [3],z-score [4],composite z-score [5],z-score [6],composite z-score [7],composite z-score [8],composite z-score [9],composite z-score [10],composite z-score [11],composite z-score [12],composite z-score [13],z-score [14],composite z-score [15],composite z-score [16],composite z-score [17],composite z-score [18],composite z-score [19],composite z-score [20]
CCCC=C(CCC)[C@@H](NP(=O)(c1ccccc1)c1ccccc1)c1ccccc1,0.905,-0.564 (inactive),0.652 (inactive),0.0781 (inactive),0.732,-0.431 (inactive),-0.17,1.11,0.474,-0.106,0.381,-0.17,0.0101,-1.55 (inactive),0.657,0.79,0.187,0.344,-0.151,0.411
O=P(c1ccccc1)(c1ccccc1)N1CC2(CC2)CC(O)(c2ccccc2)C1 (stereo not given),-0.25,-1.51 (inactive),-1.4 (inactive),-1.9 (inactive),3.57,-0.0435 (inactive),-0.0208,-0.62,0.498,0.066,0.68,0.704,0.969,-3.24 (inactive),0.11,-0.487,-0.48,-0.672,-0.673,0.72
CN1CCC(c2ccc(CO)cc2)=CC1c1cccs1 (stereo not given),-0.534,-0.539 (inactive),-2.27 (inactive),2.81 (inactive),-1.32,0.358 (inactive),-0.166,0.269,0.245,-0.0828,0.0161,-0.367,-0.17,-0.0418 (inactive),-0.474,-0.323,0.0626,0.152,1.55,0.917
COC(=O)[C@@]1(Cc2ccc(F)cc2)[C@H]2c3cc(C(=O)N(C)C)[nH]c3C[C@H]2CN1C(=O)c1ccccc1,-0.128,0.531 [setting not given] (inactive),0.0211 [setting not given] (inactive),0.229 [setting not given] (inactive),3.23,-0.152 [setting not given] (inactive),0.153 [setting not given],-0.512,-0.388,-0.0573 [setting not given],0.878,0.588 [setting not given],0.826 [setting not given],-0.825 [setting not given] (inactive),0.554,-0.275,-0.157,-0.589,-0.503,0.938
CCCc1cc2c(n1CCO)C(C)C1CN(C(=O)c3ccccc3)C(C)(C(=O)OC)C21 (stereo not given),-0.147,-0.28 (inactive),1.08 (inactive),0.158 (inactive),2.94,-0.0807 (inactive),0.851,-0.562,0.386,0.427,0.677,1.76,1.57,-1.08 (inactive),0.0807,-0.181,-0.362,0.0815,-0.369,1.24
CCOC(=O)[C@H]1CC=C2C(=O)Oc3ccc(Br)cc3[C@@H]21,1.41,-24.8 (active),-16.2 (active),-1.8 (inactive),2.61,-0.369 (inactive),-0.183,-0.701,0.428,-0.249,1.07,-0.0951,0.667,0.123 (inactive),-0.79,0.254,-1.34,-1.51,-1.48,-1.85
OCc1ccc(C2=CC(C3CC3)N(Cc3sc4ccccc4c3Cl)CC2)cc1 (stereo not given),1.56,-0.102 (inactive),-5.01 (inactive),1.47 (inactive),1.55,-1.09 (inactive),-0.0416,0.448,0.68,-0.0493,1,0.0931,0.274,-0.747 (inactive),0.458,0.979,0.417,0.48,0.8,1.04
COC(=O)[C@H]1C(=O)c2ccccc2O[C@@](C(=O)OC)(c2ccccc2)[C@@H]1c1ccccc1,-1.47,-0.644 (inactive),-1.77 (inactive),0.225 (inactive),-0.565,0.161 (inactive),-0.159,-0.054,-1.01,-0.0093,0.118,-0.246,-0.354,-0.959 (inactive),0.232,-0.831,0.0442,-0.27,0.435,0.315
C=C(CC1(CNP(=O)(c2ccccc2)c2ccccc2)CC1)c1ccccc1,-0.683,0.0836 (inactive),1.79 (inactive),-0.165 (inactive),1.98,0.0375 (inactive),-0.0934,-0.682,-0.343,-0.0493,1.34,0.19,0.752,-0.937 (inactive),0.213,-0.383,0.187,-0.77,-0.542,1.16
C[C@@H]1OC=C2[C@@H](O)[C@H]3O[C@H]3C(=O)[C@]23[C@H]1[C@H]1C2=C([C@@H](O)[C@H]4O[C@H]4C2=O)[C@@H]3O[C@@H]1C,-0.259,-0.676 (inactive),0.585 (inactive),0.0254 (inactive),-0.957,-0.101 (inactive),-0.101,0.195,-0.186,-0.0689,-0.636,-0.0177,-0.572,0.802 (inactive),0.0109,-0.349,0.367,0.22,0.568,0.503
COC(=O)C1(C)C=C2C(=C(C)C(=O)C2C)CN1 (stereo not given),-0.289,0.957 (inactive),0.437 (inactive),1.14 (inactive),-0.132,-1.5 (inactive),-0.0175,-1,-1.2,-0.139,-0.656,0.859,0.944,0.522 (inactive),-0.618,-0.623,-0.885,-0.729,-0.706,1.11
COc1cc2c(cc1O)C(C)N(C)CC2 (stereo not given),-0.474,0.051 (inactive),-2.28 (inactive),-1.65 (inactive),0.0713,0.891 (inactive),0.0914,-0.19,-0.245,0.0841,-0.528,0.0766,0.34,0.844 (inactive),-0.0182,-0.951,-0.855,-0.205,-0.227,0.953
CN1CCC(c2ccc(CO)cc2)=CC1C1CC1 (stereo not given),0.142,-1.01 (inactive),-1.39 (inactive),0.978 (inactive),-0.183,-0.409 (inactive),-0.308,0.062,-0.218,-0.154,0.262,-0.368,-0.49,0.596 (inactive),0.179,-0.107,0.388,-0.196,0.429,0.939
CN1CCc2nc(CO)c(CO)cc2C1,-0.121,0.909 (inactive),0.772 (inactive),1.47 (inactive),0.277,0.077 (inactive),-0.0912,0.543,0.765,0.0668,-0.0844,0.0703,-0.445,0.261 (inactive),0.297,0.702,0.514,0.51,0.323,-0.0175
CCCc1cc2c(n1Cc1ccco1)C(C)C1CN(C(=O)c3ccccc3)C(C)(C(=O)OC)C21 (stereo not given),0.254,-0.0941 (inactive),-0.154 (inactive),0.444 (inactive),2.03,-0.773 (inactive),0.849,0.025,1.09,0.337,1.16,1.6,1.52,1.76 (inactive),0.505,1.02,0.437,0.715,0.512,1.57
CCCc1cc2c(n1Cc1ccc(C)cc1)C(C)C1CN(C(=O)c3ccccc3)C(C)(C(=O)OC)C21 (stereo not given),0.0451,-1.78 (inactive),0.625 (inactive),-0.689 (inactive),3.08,-0.694 (inactive),1.02,-0.366,1.11,0.834,-0.232,1.69,1.46,-3.92 (inactive),1.15,0.0952,0.234,1.12,-0.0627,1.28
